Data from PubChem BioAssay (NCATS).
Records with an inconclusive call do not appear. Active and inactive are the calls of the source. Calls follow the shape of the dose curve; as a rule, active = well fitted curve in the direction sought with a large enough effect; inconclusive = small, poorly fitted or top-dose-only effect, or another doubt; inactive = no such curve, though single readings can be large; an effect the other way counts as inactive or inconclusive.

Legend:
[1] = qHTS of pediatric cancer cell lines to identify multiple opportunities for drug repurposing: Primary screen for TC32 cells (AID 1347089); details: TC32 Ewing sarcoma viability, CellTiter-Glo luminescence, 48 h; series mostly up to 45.8 µM; also: nearly all actives have a fitted effect of over 60% in size
Summary of the method: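 Luminescent ATP read-out (CellTiter-Glo) of metabolically active TC32 cells after 48 h exposure. Concentration-response curves came from 11-point (MIPE, 0.78 nM–46 µM) or 8-point (NPC, 0.59 nM–46 µM) primary titrations; follow-up used 11 points.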

[2] = qHTS of pediatric cancer cell lines to identify multiple opportunities for drug repurposing: Primary screen for DAOY cells (AID 1347090); details: DAOY medulloblastoma viability, CellTiter-Glo luminescence, 48 h; series mostly up to 46 µM; also: nearly all actives have a fitted effect of over 55% in size; also: potency is read from the fitted curve at half-maximal effect
Summary of the method: (§1)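 Viability measured as metabolically active cells via CellTiter-Glo luminescence following 48 hours of compound exposure, 11-point dilutions in confirmatory testing. 500-1,000 cells/well plated 5 hours before dosing; controls were DMSO and 2.3 µM bortezomib.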

[3] = qHTS of pediatric cancer cell lines to identify multiple opportunities for drug repurposing: Primary screen for SJ-GBM2 cells (AID 1347091); details: SJ-GBM2 viability, CellTiter-Glo luminescence, 48 h; series mostly up to 46 µM; also: potency is read from the fitted curve at half-maximal effect
Summary of the method: as §1

[4] = qHTS of pediatric cancer cell lines to identify multiple opportunities for drug repurposing: Primary screen for A673 cells (AID 1347092); details: A673 Ewing sarcoma viability, CellTiter-Glo ATP luminescence, 48 h; series mostly up to 46 µM; also: nearly all actives have a fitted effect of over 45% in size; also: potency is read from the fitted curve at half-maximal effect
Summary of the method: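 Cell viability of A673 measured by CellTiter-Glo ATP luminescence after 48 hours compound exposure. Dilution series spanned 0.78 nM to 46 µM (MIPE, 11-point) or 0.59 nM to 46 µM (NPC, 8-point); bortezomib 2.3 uM positive control.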

[5] = qHTS of pediatric cancer cell lines to identify multiple opportunities for drug repurposing: Primary screen for SK-N-MC cells (AID 1347093); details: SK-N-MC viability, CellTiter-Glo luminescence, 48 h; series mostly up to 46 µM; also: potency is read from the fitted curve at half-maximal effect
Summary of the method: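 Metabolically active cells were quantified by ATP-dependent luminescence (CellTiter-Glo, 15 min at room temperature) following 48 h treatment. Cells had been plated at 500-1,000 per well and settled for 5 h beforehand.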

[6] = qHTS of pediatric cancer cell lines to identify multiple opportunities for drug repurposing: Primary screen for BT-37 cells (AID 1347094); details: BT-37 viability, CellTiter-Glo luminescence, 48 h; series mostly up to 57.3 µM; also: potency is read from the fitted curve at half-maximal effect
Summary of the method: (§2)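 Cells seeded at 500-1,000 cells/well in growth media, rested 5 hours at 37 degrees C, 5% CO2, then dosed; MIPE compounds at 11-point (from 0.78 nM) and NPC at 8-point (from 0.59 nM) final concentrations. Viability by CellTiter-Glo luminescence after 48 hours.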

[7] = qHTS of pediatric cancer cell lines to identify multiple opportunities for drug repurposing: Primary screen for NB-EBc1 cells (AID 1347095); details: NB-EBc1 neuroblastoma viability, CellTiter-Glo luminescence, 48 h; series mostly up to 46 µM; also: potency is read from the fitted curve at half-maximal effect
Summary of the method: as §2

[8] = qHTS of pediatric cancer cell lines to identify multiple opportunities for drug repurposing: Primary screen for U-2 OS cells (AID 1347096); details: U-2 OS viability, CellTiter-Glo luminescence, 48 h; series mostly up to 46 µM; also: nearly all actives have a fitted effect of over 50% in size; also: potency is read from the fitted curve at half-maximal effect
Summary of the method: (§3)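 Viability after 48 h compound treatment at 37C, 500-1,000 cells/well, read as ATP luminescence with CellTiter-Glo. Primary screens used 11-point (MIPE, 0.78 nM-46 µM) or 8-point (NPC, 0.59 nM-46 µM) final concentrations; follow-up screens used 11-point dilutions.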

[9] = qHTS of pediatric cancer cell lines to identify multiple opportunities for drug repurposing: Primary screen for Saos-2 cells (AID 1347097); details: Saos-2 viability, CellTiter-Glo ATP luminescence, 48 h; series mostly up to 46 µM; also: nearly all actives have a fitted effect of over 40% in size; also: potency is read from the fitted curve at half-maximal effect
Summary of the method: as §2

[10] = qHTS of pediatric cancer cell lines to identify multiple opportunities for drug repurposing: Primary screen for SK-N-SH cells (AID 1347098); details: SK-N-SH viability, CellTiter-Glo luminescence, 48 h; series mostly up to 57 µM; also: nearly all actives have a fitted effect of over 65% in size; also: potency is read from the fitted curve at half-maximal effect
Summary of the method: (§4)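 Cells (500-1,000/well) rested 5 h, then received compounds for 48 h; metabolically active cells were measured by CellTiter-Glo luminescence. Final concentrations spanned up to 46 µM (MIPE, 11-point) or 0.59 nM-46 µM (NPC, 8-point) in primary screens, 11-point in follow-ups.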

[11] = qHTS of pediatric cancer cell lines to identify multiple opportunities for drug repurposing: Primary screen for NB1643 cells (AID 1347099); details: NB1643 neuroblastoma viability, CellTiter-Glo luminescence, 48 h; series mostly up to 46 µM; also: nearly all actives have a fitted effect of over 50% in size; also: potency is read from the fitted curve at half-maximal effect
Summary of the method: as §2

[12] = qHTS of pediatric cancer cell lines to identify multiple opportunities for drug repurposing: Primary screen for LAN-5 cells (AID 1347100); details: LAN-5 neuroblastoma viability, CellTiter-Glo luminescence, 48 h; series mostly up to 46 µM; also: potency is read from the fitted curve at half-maximal effect
Summary of the method: as §3

[13] = qHTS of pediatric cancer cell lines to identify multiple opportunities for drug repurposing: Primary screen for BT-12 cells (AID 1347101); details: BT-12 viability, CellTiter-Glo luminescence, 48 h; series mostly up to 57.3 µM; also: nearly all actives have a fitted effect of over 25% in size; also: potency is read from the fitted curve at half-maximal effect
Summary of the method: as §4

[14] = qHTS of pediatric cancer cell lines to identify multiple opportunities for drug repurposing: Primary screen for Rh18 cells (AID 1347102); details: Rh18 rhabdomyosarcoma viability, CellTiter-Glo luminescence, 48 h; series mostly up to 46 µM; also: nearly all actives have a fitted effect of over 65% in size; also: potency is read from the fitted curve at half-maximal effect
Summary of the method: as §3

[15] = qHTS of pediatric cancer cell lines to identify multiple opportunities for drug repurposing: Primary screen for OHS-50 cells (AID 1347103); details: OHS-50 osteosarcoma viability, CellTiter-Glo luminescence, 48 h; series mostly up to 57.3 µM; also: nearly all actives have a fitted effect of over 40% in size; also: potency is read from the fitted curve at half-maximal effect
Summary of the method: as §4

[16] = qHTS of pediatric cancer cell lines to identify multiple opportunities for drug repurposing: Primary screen for RD cells (AID 1347104); details: RD rhabdomyosarcoma viability, CellTiter-Glo luminescence, 48 h; series mostly up to 46 µM; also: nearly all actives have a fitted effect of over 55% in size; also: potency is read from the fitted curve at half-maximal effect
Summary of the method: as §2

[17] = qHTS of pediatric cancer cell lines to identify multiple opportunities for drug repurposing: Primary screen for MG 63 (6-TG R) cells (AID 1347105); details: MG 63 (6-TG R) viability, CellTiter-Glo, 48 h; series mostly up to 46 µM; also: nearly all actives have a fitted effect of over 50% in size; also: potency is read from the fitted curve at half-maximal effect
Summary of the method: as §2

[18] = qHTS of pediatric cancer cell lines to identify multiple opportunities for drug repurposing: Primary screen for control Hh wild type fibroblast cells (AID 1347106); details: Hh wild-type fibroblast viability, CellTiter-Glo luminescence, 48 h; series mostly up to 46 µM;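 also: a drop in luminescence marks cytotoxicity and a rise apparent proliferation; nearly all actives have a fitted effect of over 55% in size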
Summary of the method: as §3

[19] = qHTS of pediatric cancer cell lines to identify multiple opportunities for drug repurposing: Primary screen for Rh30 cells (AID 1347107); details: Rh30 rhabdomyosarcoma viability, CellTiter-Glo luminescence, 48 h; series mostly up to 46 µM; also: nearly all actives have a fitted effect of over 75% in size
Summary of the method: as §3

[20] = target: Parathyroid hormone/parathyroid hormone-related peptide receptor (Homo sapiens) (UniProt Q03431); test: qHTS for PTHR1 Agonists: Optimization Screen against the NCGC LOPAC library (AID 1347079); details: HEK293 GP2 PTHR1 GloSensor cAMP luminescence, 1 h; series mostly up to 57.1 µM;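 also: GloSensor cAMP luminescence in HEK-293 GP2 cells expressing human PTHR1 with IBMX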
Summary of the method: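 Agonist readout: GloSensor cAMP luminescence, read after 15 min at room temperature. HEK-293-derived GP2 line carries PTHR1; compounds tested as a titration for 1 hr at 37C in presence of IBMX. M-PTH (1-15) served as control.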

Measured: Potency

Parathyroid hormone/parathyroid hormone-related peptide receptor (Homo sapiens), sequence (Q03431 whole entry, looked up): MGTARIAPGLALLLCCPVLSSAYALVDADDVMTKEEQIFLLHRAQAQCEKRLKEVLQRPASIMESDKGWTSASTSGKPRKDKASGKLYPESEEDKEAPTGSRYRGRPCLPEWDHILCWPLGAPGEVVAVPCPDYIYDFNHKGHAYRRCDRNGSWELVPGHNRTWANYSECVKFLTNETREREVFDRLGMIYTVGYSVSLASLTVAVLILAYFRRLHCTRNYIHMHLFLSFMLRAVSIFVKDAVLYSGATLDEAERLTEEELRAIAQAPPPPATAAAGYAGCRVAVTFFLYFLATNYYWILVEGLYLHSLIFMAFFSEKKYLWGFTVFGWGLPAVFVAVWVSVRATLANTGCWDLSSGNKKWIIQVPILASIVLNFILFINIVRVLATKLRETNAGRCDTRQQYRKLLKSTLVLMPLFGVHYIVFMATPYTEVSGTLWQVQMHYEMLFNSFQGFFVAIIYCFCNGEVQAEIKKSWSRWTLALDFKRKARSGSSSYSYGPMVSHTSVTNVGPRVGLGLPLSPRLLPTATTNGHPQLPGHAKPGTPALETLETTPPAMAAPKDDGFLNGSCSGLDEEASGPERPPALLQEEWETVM

OC[C@@H](O)[C@H](O)[C@H](O)[C@@H](O)CO
not listed: [20]
inactive: all other assays above

COC(=O)[C@@H]1[C@H]2C[C@H]3c4[nH]c5ccccc5c4CCN3C[C@@H]2CC[C@@H]1O
not listed: [6] | [9] | [11]
inactive: all other assays above

C[N+](C)(C)CCCCCC[N+](C)(C)C
not listed: [4] | [5] | [11]
inactive: all other assays above

CC(C)NCC(O)COc1cccc2[nH]ccc12 (stereo not drawn)
not listed: [1] | [5] | [9]
inactive: all other assays above

CC(C)(C)c1ccc(C(O)CCCN2CCC(C(O)(c3ccccc3)c3ccccc3)CC2)cc1 (stereo not drawn)
not listed: [10] | [11] | [12] | [14]
inactive: all other assays above

C[N+](C)(C)CC(=O)O
active: [5] 16.6 µM
not listed: [20]
inactive: all other assays above

COc1ccccc1N1CCN(CCCNc2cc(=O)n(C)c(=O)n2C)CC1
not listed: [5] | [11]
inactive: all other assays above

O=c1cc(-c2ccc(O)cc2)oc2cc(O)cc(O)c12
inactive: [20] | [1] | [18]
active: [2] 14.8 µM | [3] 1.32 µM | [4] 1.18 µM | [6] 3.06 µM | [7] 4.69 µM | [9] 14.8 µM | [11] 0.469 µM | [12] 3.32 µM | [13] 3.43 µM | [14] 2.35 µM | [15] 3.06 µM | [16] 2.96 µM | [17] 18.7 µM

CC/C(=C(\c1ccccc1)c1ccc(OCCN(C)C)cc1)c1ccccc1
active: [5] 16.8 µM | [9] 21.1 µM | [10] 24.4 µM | [13] 27.6 µM | [15] 17.4 µM
inactive: [20] | [2] | [17] | [18] | [19]

Clc1ccc(C(c2ccc(Cl)cc2)n2cc[n+](CC(OCc3ccc(Cl)cc3Cl)c3ccc(Cl)cc3Cl)c2)cc1 (stereo not drawn)
inactive: [20] | [1]
active: [2] 23.5 µM | [3] 23.5 µM | [4] 18.7 µM | [5] 7.43 µM | [6] 21.7 µM | [7] 23.5 µM | [9] 11.8 µM | [10] 24.1 µM | [12] 18.7 µM | [13] 21.7 µM | [15] 17.2 µM | [16] 33.2 µM | [17] 23.5 µM

CCN(CC)CCNC(=O)c1ccc(N)cc1
not listed: [5] | [8]
inactive: all other assays above

CCN1CCC[C@H]1CNC(=O)c1cc(S(N)(=O)=O)ccc1OC
not listed: [4] | [14]
inactive: all other assays above

O=c1c(-c2ccc(O)cc2)coc2cc(O)ccc12
not listed: [5] | [10]
inactive: all other assays above

CC1=C(/C=C/C(C)=C/C=C/C(C)=C/C(=O)Nc2ccc(O)cc2)C(C)(C)CCC1
inactive: [20] | [18]
active: [4] 6.68 µM | [5] 6.68 µM | [6] 15.5 µM | [8] 26.6 µM | [9] 23.7 µM | [13] 7.77 µM | [15] 15.5 µM | [16] 26.6 µM
